Measured values as given in PubChem BioAssay AID1159580 (chemical genetic matrix, 2015).
In all, about 5,500 compounds went through this assay and about 2,000 (36%) were called active. Inconclusive results (about 18%) are left out. Rule as the data show it: active = normalized growth mostly below about 0.91 (no sharp cut-off); inconclusive = no clear call, values can overlap the other calls; inactive = mostly above about 0.92. The list shows a part of the results.

Assay: chemical genetic growth profiling, strain panel (AID 1159580);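 also: tested at 20 µM; growth read once vehicle control cultures reached saturation at 30 °C; 1 = growth at the plate median or of vehicle wells; lower values mean less growth of the strain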
Settings: S. cerevisiae deletion strains, growth OD

Measured: normalized growth

CC(=O)N[C@H](C(=O)O)C(C)(C)SN=O
inactive: locus YAL013W, strain DEP1, active compounds read low 1.01 | locus YAL040C, strain CLN3, active compounds read low 1.01 | locus YCL061C, strain MRC1 (second series), active compounds read low 1.01 | locus YDR363W, strain ESC2, active compounds read low 0.989 | locus YER002W, strain NOP16, active compounds read low 1.01 | locus YGR078C, strain PAC10, active compounds read low 1.02 | locus YGR229C, strain SMI1, active compounds read low 1 | locus YMR307W, strain GAS1, active compounds read low 0.987 | locus YNL128W, strain TEP1, active compounds read low 0.998 | locus YNL153C, strain GIM3, active compounds read low 1.02 | locus YNL175C, strain NOP13, active compounds read low 1.01 | locus YNL197C, strain WHI3, active compounds read low 1.01 | locus YNL224C, strain SQS1, active compounds read low 1.02 | locus YNL322C, strain KRE1, active compounds read low 1.01 | locus YOR083W, strain WHI5 (second series), active compounds read low 1.02 | locus YPL241C, strain CIN2, active compounds read low 1.01

CC(=O)O[C@H]1CC2CCC3C(CC[C@@]4(C)C3C[C@H]([N+]3(C)CCCCC3)[C@@H]4OC(C)=O)[C@@]2(C)C[C@@H]1N1CCCCC1 (stereo partly specified)
inactive: locus YAL021C, strain ccr4, active compounds read low 1.02 | locus YAL026C, strain drs2, active compounds read low 1.03 | locus YAL030W, strain snc1, active compounds read low 1.03 | locus YBL061C, strain skt5, active compounds read low 1.02 | locus YBR009C, strain hhf1, active compounds read low 1.03 | locus YBR023C, strain chs3, active compounds read low 1.02 | locus YBR171W, strain sec66, active compounds read low 1.04 | locus YBR231C, strain swc5, active compounds read low 1.03 | locus YBR279W, strain paf1, active compounds read low 1.03 | locus YCL011C, strain gbp2, active compounds read low 1.03 | locus YCL016C, strain dcc1, active compounds read low 1.02 | locus YCL061C, strain MRC1, active compounds read low 1.02 | locus YCL069W, strain vba3, active compounds read low 1.02 | locus YCR088W, strain abp1, active compounds read low 1.02 | locus YDL005C, strain med2, active compounds read low 1.03 | locus YDL040C, strain nat1, active compounds read low 1.01 | locus YDR001C, strain nth1, active compounds read low 1.02 | locus YDR069C, strain doa4, active compounds read low 1.02 | locus YDR137W, strain rgp1, active compounds read low 1.07 | locus YDR159W, strain sac3, active compounds read low 1.03 | locus YDR195W, strain ref2 1.03 | locus YDR297W, strain sur2, active compounds read low 1.02 | locus YDR334W, strain swr1, active compounds read low 1.02 | locus YDR335W, strain msn5, active compounds read low 1.02 | locus YDR392W, strain spt3, active compounds read low 0.868 | locus YEL003W, strain gim4, active compounds read low 1.02 | locus YEL037C, strain rad23, active compounds read low 1.02 | locus YEL061C, strain CIN8 (second series), active compounds read low 1.03 | locus YER015W, strain faa2, active compounds read low 1.02 | locus YER016W, strain bim1, active compounds read low 1.02 | locus YER111C, strain swi4, active compounds read low 1.01 | locus YER155C, strain BEM2 (second series), active compounds read low 1.03 | locus YFR010W, strain ubp6, active compounds read low 1.01 | locus YGL167C, strain pmr1, active compounds read low 1.04 | locus YGL173C, strain kem1, active compounds read low 1.03 | locus YGL227W, strain vid30, active compounds read low 1.02 | locus YGL240W, strain doc1, active compounds read low 1.04 | locus YGL253W, strain hxk2, active compounds read low 1.01 | locus YHR013C, strain ard1, active compounds read low 1.01 | locus YHR027C, strain rpn1, active compounds read low 1.02 | locus YHR030C, strain SLT2, active compounds read low 1.05 | locus YHR079C, strain IRE1, active compounds read low 1.03 | locus YHR142W, strain chs7, active compounds read low 1.02 | locus YJL092W, strain hpr5, active compounds read low 1.01 | locus YJL095W, strain BCK1 (second series), active compounds read low 1.02 | locus YJL095W, strain BCK1, active compounds read low 0.993 | locus YJL115W, strain asf1, active compounds read low 1.02 | locus YJL129C, strain trk1, active compounds read low 1.03 | locus YJL154C, strain vps35, active compounds read low 1.02 | locus YJL164C, strain tpk1, active compounds read low 1 | locus YJL166W, strain qcr8, active compounds read low 1.03 | locus YJL187C, strain SWE1, active compounds read low 1.03 | locus YJR066W, strain TOR1, active compounds read low 0.979 | locus YKL160W, strain elf1, active compounds read low 1.03 | locus YKR026C, strain gcn3, active compounds read low 0.998 | locus YKR091W, strain srl3, active compounds read low 1.03 | locus YLL001W, strain dnm1, active compounds read low 1.01 | locus YLL026W, active compounds read low 1.02 | locus YLL041C, strain sdh2, active compounds read low 1.02 | locus YLR027C, strain aat2, active compounds read low 1.02 | locus YLR113W, strain HOG1, active compounds read low 0.99 | locus YLR221C, strain rsa3, active compounds read low 1.01 | locus YLR258W, strain gsy2, active compounds read low 1.02 | locus YLR262C, strain YPT6 (second series), active compounds read low 1.04 | locus YLR320W, strain mms22, active compounds read low 1.02 | locus YLR342W, strain FKS1, active compounds read low 1.02 | locus YLR357W, strain rsc2, active compounds read low 1.04 | locus YLR370C, strain arc18, active compounds read low 1.02 | locus YLR384C, strain iki3, active compounds read low 1.03 | locus YML120C, strain ndi1, active compounds read low 1.02 | locus YMR058W, strain fet3, active compounds read low 1.03 | locus YMR125W, strain sto1, active compounds read low 1.05 | locus YMR129W, active compounds read low 1.02 | locus YMR205C, strain PFK2, active compounds read low 1.05 | locus YMR231W, strain pep5, active compounds read low 1.02 | locus YNL071W, strain lat1, active compounds read low 1.01 | locus YNL183C, strain NPR1, active compounds read low 0.965 | locus YNL209W, strain ssb2, active compounds read low 1.02 | locus YNL248C, strain rpa49, active compounds read low 1.01 | locus YNL322C, strain KRE1 (second series), active compounds read low 1.02 | locus YNR049C, strain mso1, active compounds read low 1.01 | locus YOR001W, strain rrp6, active compounds read low 1.02 | locus YOR070C, strain gyp1, active compounds read low 1.01 | locus YOR080W, strain dia2, active compounds read low 1.04 | locus YOR083W, strain WHI5, active compounds read low 1.02 | locus YOR106W, strain vam3, active compounds read low 1.02 | locus YOR231W, strain MKK1, active compounds read low 1.04 | locus YOR265W, strain rbl2, active compounds read low 1.02 | locus YOR270C, strain vph1, active compounds read low 1.04 | locus YOR290C, strain snf2, active compounds read low 1.03 | locus YPL051W, strain arl3, active compounds read low 1.01 | locus YPL078C, strain atp4, active compounds read low 1.02 | locus YPL106C, strain sse1, active compounds read low 1.02 | locus YPL240C, strain hsp82, active compounds read low 1.01 | locus YPL256C, strain CLN2, active compounds read low 1.04
